In PubChem BioAssay (Tox21) one finds Potency and outcome data, which are given here for 31 compounds.

Structures are written as SMILES. Results filed as inconclusive are left out. A call without a number means that no potency is given here. The source made the active and inactive calls. Unless noted, calls follow the shape of the dose curve; as a rule, active = well fitted cell-killing curve with a large enough effect in the repeat runs (not every such curve was filed as active); inconclusive = weak or mixed curves, or effect the other way; inactive = no such curve, though single readings can be large or run the other way.

Vitamin D3 receptor (Homo sapiens), sequence (P11473 whole entry, looked up): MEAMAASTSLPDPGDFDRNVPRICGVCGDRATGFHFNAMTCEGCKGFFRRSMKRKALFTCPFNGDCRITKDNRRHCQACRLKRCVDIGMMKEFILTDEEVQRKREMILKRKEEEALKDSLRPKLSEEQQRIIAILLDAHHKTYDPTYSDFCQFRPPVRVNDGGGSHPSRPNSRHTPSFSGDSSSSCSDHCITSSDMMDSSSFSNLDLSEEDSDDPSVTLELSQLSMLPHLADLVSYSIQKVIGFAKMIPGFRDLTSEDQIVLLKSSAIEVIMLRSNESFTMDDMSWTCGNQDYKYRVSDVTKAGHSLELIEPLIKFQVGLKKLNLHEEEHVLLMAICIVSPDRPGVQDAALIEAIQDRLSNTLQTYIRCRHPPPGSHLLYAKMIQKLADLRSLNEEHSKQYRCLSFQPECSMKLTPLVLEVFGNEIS

System in one assay: not listed separately
Nature of the assay: qHTS assay to identify small molecule antagonists of the farnesoid-X-receptor (FXR) signaling pathway - cell viability counter screen (AID 743221). Also: nearly all actives have a fitted effect of over 50% in size. Also: potency is read from the fitted curve at half-maximal effect. As to conditions: FXR-bla HEK293T viability, CellTiter-Glo luminescence, 16 h; series mostly up to 62.6 µM. Summed up:
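HEK 293T FXR-bla cells, 5 h pre-incubation; compound + CDCA 50 uM final, 16 h, 37 C; beta-lactamase FRET read first, then CellTiter-Glo luminescence, 30 min RT.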
Regarding `COS(=O)(=O)C(F)(F)F`, the Potency result is “inactive”.
Consider `CC(C)C[C@H]1C(=O)N2CCC[C@H]2[C@]2(O)O[C@](NC(=O)[C@@H]3C=C4c5cccc6[nH]c(Br)c(c56)C[C@H]4N(C)C3)(C(C)C)C(=O)N12`, for which the Potency entry is “inactive”.
For the compound `CC1=CC[C@H](C(C)C)C=C1`, the Potency was 49 µM (active).
Take `Cc1ccc(C(C)OC(=O)C2(C)CCC(C(=O)O)C2(C)C)cc1` (stereo unspecified): the Potency result was “inactive”.
Same read-out and setting: the entry for `S=C([S-])NCCNC(=S)[S-].[Mn+2]` is “inactive”.
The same measure, in the same setting: the entry for `CCC(Cl)CCC(Cl)C(Cl)CC(Cl)C(Cl)C(Cl)CCl` (stereo unspecified) is “inactive”; for `c1ccc(C(O[C@H]2CCCN(CCc3ccc4c(c3)OCO4)C2)c2ccccc2)cc1` it is “inactive”.
Same read-out and setting: the entry for `O=C(OCCCCCCOC(=O)c1ccccc1)c1ccccc1` is “inactive”.
As for `COc1cc2nc(N3CCN(C(=O)C4COc5ccccc5O4)CC3)nc(N)c2cc1OC` (stereo unspecified), the Potency result is “inactive”.
In the case of `CCCNCC(O)COc1ccccc1C(=O)CCc1ccccc1` (stereo unspecified), the Potency result was “inactive”.
The same measure, in the same setting: the entry for `Cc1nn(C)c(Oc2ccccc2)c1/C=N/OCc1ccc(C(=O)OC(C)(C)C)cc1` is “inactive”; for `CCC(C)(C)CC` it is “inactive”.
Regarding `CCCCC/C=C\C/C=C\CCCCCCCC(=O)NC(C)c1ccccc1` (stereo unspecified), the Potency entry was “inactive”.
The same measure, in the same setting: the entry for `CCCCCCCCCCCC(=O)OC[C@@H](O)[C@H]1OC[C@H](OCCO)[C@H]1OCCO` is “inactive”; for `COc1ccc(-c2nc3ccc(C4=NNC(=O)CC4C)cc3[nH]2)cc1` (stereo unspecified) it is “inactive”.
The same measure, in the same setting: the value for `CCN(CC)CCOC(=O)C(c1ccccc1)C1CCCCC1` (stereo unspecified) was “inactive”; that for `COc1ccc(S(=O)(=O)N2C(=O)[C@@](c3ccccc3OC)(N3C[C@H](O)C[C@H]3C(=O)N(C)C)c3cc(Cl)ccc32)c(OC)c1` was “inactive”; that for `C[N+](C)(C)CCOC(=O)CCC(=O)OCC[N+](C)(C)C` was “inactive”.
As to `CCCCCCCCCCCCCCCCOS(=O)(=O)O`, the Potency result is “inactive”.
The same measure, in the same setting: the value for `Cc1cc(N)c2cc(NC(=O)Nc3ccc4nc(C)cc(N)c4c3)ccc2n1` was 18.8 µM (active); that for `Cc1cccc(C)c1OCC(=O)N[C@@H](Cc1ccccc1)[C@@H](O)C[C@H](Cc1ccccc1)NC(=O)[C@H](C(C)C)N1CCCNC1=O` was 23.7 µM (active); that for `C/C=C(/C(=C/C)c1ccc(OC(C)=O)cc1)c1ccc(OC(C)=O)cc1` was “inactive”.
Take `O=C(O)C1(C(=O)Nc2ccc(Cl)cc2Cl)CC1`: the Potency entry is “inactive”.
Regarding `CCC(C)c1cc(C(C)(C)C)c(O)c(C(C)(C)C)c1` (stereo unspecified), the Potency result is “inactive”.
In the case of `CCN(CC)c1ccc(C(=C2C=CC(=[N+](CC)CC)C=C2)c2cc(S(=O)(=O)O)ccc2S(=O)(=O)[O-])cc1`, the Potency result was “inactive”.
As for `CC(C)(CO)[N+](=O)[O-]`, the Potency result was “inactive”.

Another assay has as its target Vitamin D3 receptor (Homo sapiens) (UniProt P11473). Nature of the assay: qHTS assay to identify small molecule agonists of the vitamin D receptor (VDR) signaling pathway (AID 743222; calls by dose curve). The settings on record: HEK293T VDR-UAS-bla, beta-lactamase FRET ratio, 16 h; series mostly up to 63.5 µM. The essentials: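 Beta-lactamase reporter readout (LiveBLAzer B/G FRET, 2 h RT) in VDR-bla cells after 16 h compound treatment at 37C, 5% CO2; cells pre-incubated 4 h before pin transfer of DMSO solutions.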
Regarding `CCCCC(CC)CN1C(=O)C2C3C=CC(C3)C2C1=O` (stereo unspecified), the Potency result was “inactive”.
Consider `CC(C)C[C@H]1C(=O)N2CCC[C@H]2[C@]2(O)O[C@](NC(=O)[C@@H]3C=C4c5cccc6[nH]c(Br)c(c56)C[C@H]4N(C)C3)(C(C)C)C(=O)N12`, for which the Potency result was “inactive”.
On the same count and under the same terms, the entry for `Cc1ccc(C(C)OC(=O)C2(C)CCC(C(=O)O)C2(C)C)cc1` (stereo unspecified) is “inactive”.
For the compound `S=C([S-])NCCNC(=S)[S-].[Mn+2]`, the Potency result was “inactive”.
The same measure, in the same setting: the entry for `CCOC(=O)C1=C[C@]2(CC)CCCN3CCc4c(n1c1ccccc41)[C@@H]32` is “inactive”; for `COc1cc2nc(N3CCN(C(=O)C4COc5ccccc5O4)CC3)nc(N)c2cc1OC` (stereo unspecified) it is “inactive”.
Still for that read-out and setting: the value for `CCCNCC(O)COc1ccccc1C(=O)CCc1ccccc1` (stereo unspecified) was “inactive”.
With `Cc1nn(C)c(Oc2ccccc2)c1/C=N/OCc1ccc(C(=O)OC(C)(C)C)cc1`, the Potency entry is “inactive”.
Take `C#C[C@]1(O)CC[C@H]2[C@@H]3CCc4cc(OC5CCCC5)ccc4[C@H]3CC[C@@]21C`: the Potency result is “inactive”.
The same measure, in the same setting: the value for `CCCCCCCCCCCC(=O)OC[C@@H](O)[C@H]1OC[C@H](OCCO)[C@H]1OCCO` was “inactive”; that for `COc1ccc(-c2nc3ccc(C4=NNC(=O)CC4C)cc3[nH]2)cc1` (stereo unspecified) was “inactive”.
Same read-out and setting: the value for `CCN(CC)CCOC(=O)C(c1ccccc1)C1CCCCC1` (stereo unspecified) was “inactive”; that for `COc1ccc(S(=O)(=O)N2C(=O)[C@@](c3ccccc3OC)(N3C[C@H](O)C[C@H]3C(=O)N(C)C)c3cc(Cl)ccc32)c(OC)c1` was “inactive”.
On the same count and under the same terms, the value for `CN(C)CCOC(c1ccccc1)c1ccc(Br)cc1` (stereo unspecified) was “inactive”; that for `CN(C)CCCN1c2ccccc2Sc2ccccc21` was “inactive”; that for `CCCCCCCCCCCCCCCCOS(=O)(=O)O` was “inactive”.
As to `Cc1cc(N)c2cc(NC(=O)Nc3ccc4nc(C)cc(N)c4c3)ccc2n1`, the Potency result was “inactive”.
Same read-out and setting: the entry for `Cc1cccc(C)c1OCC(=O)N[C@@H](Cc1ccccc1)[C@@H](O)C[C@H](Cc1ccccc1)NC(=O)[C@H](C(C)C)N1CCCNC1=O` is “inactive”.
Still for that read-out and setting: the value for `C/C=C(/C(=C/C)c1ccc(OC(C)=O)cc1)c1ccc(OC(C)=O)cc1` was “inactive”; that for `CCC(C)c1cc(C(C)(C)C)c(O)c(C(C)(C)C)c1` (stereo unspecified) was “inactive”; that for `CCN(CC)c1ccc(C(=C2C=CC(=[N+](CC)CC)C=C2)c2cc(S(=O)(=O)O)ccc2S(=O)(=O)[O-])cc1` was “inactive”.
Turning to `CC(C)(CO)[N+](=O)[O-]`, the Potency result is “inactive”.

For the next assay the target is unchanged. The assay can be described thus: qHTS assay to identify small molecule antagonists of the vitamin D receptor (VDR) signaling pathway (AID 743223; active = well fitted inhibition curve with a large enough effect in the signal ratio in the repeat runs, not every such curve was filed as active; the % refers to the signal ratio). As to conditions: VDR-UAS-bla HEK293T, beta-lactamase FRET ratio, 16 h; series mostly up to 61 µM. Summed up: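 Beta-lactamase reporter read-out: FRET substrate fluorescence after 2 h at room temperature, following 16 h exposure of VDR-bla cells to test compound plus 3 nM (final) 1alpha,25-dihydroxyvitamin D3 agonist at 37C.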
On to `CC(C)C[C@H]1C(=O)N2CCC[C@H]2[C@]2(O)O[C@](NC(=O)[C@@H]3C=C4c5cccc6[nH]c(Br)c(c56)C[C@H]4N(C)C3)(C(C)C)C(=O)N12`, for which the outcome was inactive.
As for `CCC(Cl)CCC(Cl)C(Cl)CC(Cl)C(Cl)C(Cl)CCl` (stereo unspecified), the result was inactive.
On the same count and under the same terms, the entry for `O=C(OCCCCCCOC(=O)c1ccccc1)c1ccccc1` is “inactive”.
For `COc1cc2nc(N3CCN(C(=O)C4COc5ccccc5O4)CC3)nc(N)c2cc1OC` (stereo unspecified), the result was inactive.
As to `CCCNCC(O)COc1ccccc1C(=O)CCc1ccccc1` (stereo unspecified), the result was inactive.
As to `C#C[C@]1(O)CC[C@H]2[C@@H]3CCc4cc(OC5CCCC5)ccc4[C@H]3CC[C@@]21C`, the result was inactive.
For `CCC(C)(C)CC`, the result was inactive.
With `COc1ccc(-c2nc3ccc(C4=NNC(=O)CC4C)cc3[nH]2)cc1` (stereo unspecified), the result was inactive.
On the same count and under the same terms, the value for `CCN(CC)CCOC(=O)C(c1ccccc1)C1CCCCC1` (stereo unspecified) was “inactive”.
As to `CN(C)CCOC(c1ccccc1)c1ccc(Br)cc1` (stereo unspecified), the result was inactive.
As to `CCCCCCCCCCCCCCCCOS(=O)(=O)O`, the outcome was inactive.
On to `Cc1cc(N)c2cc(NC(=O)Nc3ccc4nc(C)cc(N)c4c3)ccc2n1`, for which the outcome was inactive.
`Cc1cccc(C)c1OCC(=O)N[C@@H](Cc1ccccc1)[C@@H](O)C[C@H](Cc1ccccc1)NC(=O)[C@H](C(C)C)N1CCCNC1=O`: the result was inactive.
